# In all, about 52,000 compounds went through this assay and about 4,300 (8.3%) were called active. Shown is part of a subset that was picked to be rich in actives. Values without a mark were called inactive. Rule as the data show it: active = survival mostly below about 52% (no sharp cut-off); inactive = mostly above about 56%.
# System: DeltatarO mutant
# Assay: growth inhibition of S. aureus wild type versus tarO mutant, primary screen, teichoic acid synthesis inhibitors, RN4220, OD600 (AID 463173)
# Details: OD600, 18 h, stronger effect = lower value, screened at 18.75 µg/mL (by protocol)
row,Compound,survival
1,OCC#CCSc1nc2ccccc2s1,71%
2,Cc1ccc2sc(NC(=O)c3ccc4c(c3)OCCO4)nc2c1C,92%
3,Fc1ccc(CNc2nc3c(-c4ccc(F)cc4)nnn3c3ccccc23)cc1,105%
4,CCc1ccc(NC(=O)N2c3ccccc3Sc3ccccc32)cc1,-2% (active)
5,O=C(Nc1cccc(F)c1)C1CCCN(S(=O)(=O)c2cccc3cccnc23)C1 (stereo not drawn),70%
6,CCc1noc(-c2ccc(N(C)Cc3ccc(OC)cc3)c([N+](=O)[O-])c2)n1,75%
7,Cc1csc2nc(-c3cccc(NS(C)(=O)=O)c3)cn12,88%
8,COc1ccc(-c2nc(CSCC(=O)N3CCN(c4cc(Cl)ccc4C)CC3)c(C)o2)cc1,-4% (active)
9,O=C(O)CC1CCS(=O)(=O)C1 (stereo not drawn),62%
10,O=C(O)c1cccc(N=NN2CCOCC2)c1,80%
11,Cc1cc(OCC(=O)NC(Cc2c[nH]c3ccccc23)C(=O)O)ccc1Cl (stereo not drawn),53%
12,COc1ccc(Cl)cc1NC(=O)CCn1c(=O)c2cccn2c2ccccc21,42% (active)
13,Cc1ccccc1C1=CCN(c2ncc(NC(=O)c3ccc(Cl)cc3)cc2C(=O)O)CC1,95%
14,Cc1ccc(C)c(NC(=O)Cn2c(=O)n(Cc3ccccc3)c(=O)c3oc4ccccc4c32)c1,62%
15,COc1ccc(CCNc2oc(/C=C/c3ccc(OC)c(OC)c3)nc2C#N)cc1,90%
16,CCCn1c(SCc2nc(-c3ccccc3C)no2)nnc1-c1ccc(Cl)cc1,47%
17,CCSc1nc2c([nH]c3ccccc32)c(=O)n1-c1ccc(OC)cc1,46% (active)
18,O=C1c2ccccc2C(=O)N1CCCn1nnc(-c2ccc(N3CCOCC3)cc2)n1,74%
19,CCS(=O)(=O)N1CCN(S(=O)(=O)c2ccc(Cl)cc2)CC1,88%
20,CCc1nnc2c3ccccc3nc(Nc3ccc(F)c(Cl)c3)n12,62%

row,Compound,survival
1,COc1ccc(NC(=O)c2c(NCc3cccs3)sc3c2CCCCC3)c(OC)c1,69%
2,Fc1ccc(C(c2nnc(-c3ccccc3)o2)N2CCN(c3ccccc3)CC2)c(Cl)c1 (stereo not drawn),84%
3,CCOC(=O)c1cc(=O)n2[nH]c(-c3ccc(Br)cc3)cc2n1,93%
4,CCCCn1c(=N)n(CCCOc2ccc(F)cc2)c2ccccc21,48%
5,CCOc1ccc(CCNC(=O)CCc2c(C)nc3cc(-c4ccccc4OC)nn3c2C)cc1,50% (active)
6,O=C(NCC1CCCO1)c1cc2ccccc2oc1=O (stereo not drawn),80%
7,O=C(Nc1cccc(OCc2cc(=O)n3ccccc3n2)c1)Nc1cccc(C(F)(F)F)c1,-4% (active)
8,COc1ccccc1Cn1cc(C(=O)c2ccc(C)cc2)c(=O)c2cc(C)ccc21,112%
9,COc1ccc(OCc2ccc(-c3nc(C#N)c(N4CCN(C)CC4)o3)o2)cc1,52%
10,CC(=O)Nc1nc(-c2cccs2)nc2c1c(=O)oc1ccccc12,92%
11,CCc1ccc(CNC(=O)c2cnc3sc(N4CCCCC4)nn3c2=O)cc1,99%
12,CCN(Cc1ccccc1)C(=O)CN1C(=O)COc2ccc(S(=O)(=O)N3CCCCCC3)cc21,95%
13,COc1cccc(N2CCN(c3ncnc4onc(-c5ccc(F)cc5)c34)CC2)c1,83%
14,COc1ccc(C(=O)Oc2c(Sc3ccc(C)cc3)c(C)nn2C(C)(C)C)cc1OC,115%
15,CCn1c(C)c(C2N3CC4(C)CN2CC(C)(C3)C4=O)c2ccccc21 (stereo not drawn),92%
16,CC(C)(C)NC(=O)CSc1nnc(-c2cccs2)o1,102%
17,Cc1csc2nc(-c3cccc(NC(=O)c4ccccc4F)c3)cn12,126%
18,CCOc1ccccc1N(CC(=O)N1CCc2ccccc2C1)S(=O)(=O)c1ccccc1,37% (active)
19,Cc1nn(C(C)C(=O)Nc2ccccc2C(F)(F)F)c(=O)c2c1sc1ccccc12 (stereo not drawn),107%
20,CCOc1ccc(NC(=O)c2ccc3c(=O)n4nc(Nc5ccccc5C)sc4nc3c2)cc1,113%

row,Compound,survival
1,Fc1ccc(Nc2nc3nonc3nc2Nc2cccc(C(F)(F)F)c2)cc1,-2% (active)
2,Cn1cnc(S(=O)(=O)N2CCC(C(=O)N3CCN(c4ccccc4F)CC3)CC2)c1,75%
3,COc1cc(Cl)c(C)cc1NC(=O)c1sc2nc3n(c(=O)c2c1C)CCCCC3,52%
4,CCc1ccc(OCC(=O)Nc2cc3oc4ccccc4c3cc2OC)c(Br)c1,123%
5,Cc1cccc(Cn2c(-c3cccs3)nc3ccccc32)c1,2% (active)
6,O=C(Nc1cccc(-c2nc3ccccc3[nH]2)c1)c1ccccc1F,29% (active)
7,COc1ccc(C2=Nn3c([n+](C)c4ccccc43)SC2)cc1,0% (active)
8,COc1ccc(NC(=O)C2CCN(S(=O)(=O)c3ccc4c(c3)CCCC(=O)N4)CC2)cc1Cl,78%
9,CCOC(=O)c1cnc2c(Cl)cc(Cl)cc2c1Nc1ccccc1OC,57%
10,CCC(=O)Nc1ccc(C(=O)Nc2c[nH]c(=O)[nH]c2=O)cc1,85%
11,COC(=O)c1ccccc1NC(=O)Cn1c(=O)n(-c2ccc(Cl)cc2)c(=O)c2c(C)c(C)sc21,86%
12,CCc1nn2c(=O)cc(COC(=O)c3ccc4c(c3)OCO4)nc2s1,76%
13,COc1ccc(C(=O)Nc2ccc(-c3nc4ncccc4o3)cc2)cc1,78%
14,Cc1ccc2c(c1)c(=O)c1ccccc1n2CCCC(=O)Nc1ccc(Cl)c(Cl)c1,45% (active)
15,CCC(Oc1ccccc1F)C(=O)Nc1c(C(=O)c2ccccc2)oc2ccccc12 (stereo not drawn),53%
16,CCOC(=O)c1cccc(Nc2ccc3cc(S(=O)(=O)N4CCCCC4)ccc3n2)c1,-1% (active)
17,COc1cccc(NC(=O)CCc2c(C)nc3nc(CNC(=O)c4cccc(F)c4)nn3c2C)c1,76%
18,CC(C)(C)NC(=O)CCSc1nc(-c2ccc3c(c2)OCO3)cc(C(F)(F)F)n1,15% (active)

# Reference: PubChem BioAssay AID463173 (ICCB-Longwood Screening Facility, Harvard Medical School, 2010)
